Reference: PubChem BioAssay (NCI)
The panel holds about 83,000 compounds, 20% with a hit somewhere; the sample as a whole holds those more often.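 Testing used 96-well plates and a 48-hour single-concentration exposure. Example: -40 means 40% of the starting cells died.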 Calls of active or inactive are those of the source. The calls were made as follows: active = growth percent below 10; inactive = the rest.

tested on: HL-60(TB) leukemia; experiment: NCI-60 one-dose screen, 48 h (100 = growth as untreated, 0 = no growth, -100 = all killed); conditions: 10 µM unless noted

Row | SMILES | growth
1 | COC(=O)CCC1=C(C)C(C)=N/C1=C\c1[nH]c(-c2ccc[nH]2)cc1OC | -21.8% (active)
2 | CC(C)CCNCC(O)Cn1c2ccccc2c2ccccc21 (stereo not given) | -14.8% (active)
3 | COc1cccc(Nc2nccc(Nc3ccc4[nH]ncc4c3)n2)c1 | -62.3% (active)
4 | O=C(O)CCN1CCN(c2cccc(Cl)c2)CC1 | 97% (inactive)
5 | CCCCNCCCCCNc1cc(OC)cc2cccnc12 | 67.5% (inactive)
6 | COc1ccc(-c2cc3c(oc2=O)-c2ccccc2OC3OC(C)=O)cc1 (stereo not given) | 85.8% (inactive)
7 | Cc1ccc(Cc2cnc(NC(=O)c3ccc4noc(-c5ccccc5)c4c3)s2)cc1 | 97.7% (inactive)
8 | O=C1Nc2ccc(F)cc2/C1=C/c1nc(-c2ccc(F)cc2)n2ccccc12 | 103% (inactive)
9 | COc1ccc(-c2cn3c(ccc4ccccc43)n2)cc1 | 109% (inactive)
10 | Cc1ccc(/C=C(\C#N)n2nnc3cc(Cl)c(Cl)cc32)cc1 | 1.4% (active)
11 | O=C(CSc1nnc(-c2ccc(Cl)c(Cl)c2)n1-c1ccccc1)Nc1ccc(C(=O)/C=C/c2ccc(Cl)cc2)cc1 | 81.8% (inactive)
12 | CCCCOC(=O)c1cccc([N+](=O)[O-])c1 | 142% (inactive)
13 | CSc1nc(N)c(NS(=O)(=O)c2ccc(C(C)=O)cc2)c(=O)[nH]1 | 108% (inactive)
14 | Fc1cccc(COc2ccc(Nc3ncnc4onc(-c5ccccc5)c34)cc2)c1 | 7.34% (active)
15 | Oc1ccccc1-c1nnc(COc2ccc(Cl)cc2Cl)o1 | 3.89% (active)
16 | COc1cc(Nc2ncc3c(n2)-c2ccc(Cl)cc2C(c2c(F)cccc2OC)=NC3)ccc1C(=O)O | 45.4% (inactive)
17 | COc1cc2oc3cc(C)oc(=O)c3c2cc1OC | 80.3% (inactive)
18 | CC1(C)CC[C@]2(C(=O)O)CC[C@]3(C)C(=CC[C@@H]4[C@@]5(C)C[C@@H](Cc6cn([C@@H]7O[C@H](CO)[C@@H](O)[C@H](O)[C@H]7O)nn6)[C@H](O)C(C)(C)[C@@H]5CC[C@]43C)[C@@H]2C1 | 93.4% (inactive)
19 | O=c1oc2ccccc2cc1-c1csc(N/N=C/c2cc3ccccc3nc2Cl)n1 | 116% (inactive)
20 | O=c1c(Cc2ccc(F)cc2)cc(-c2ccccc2)nn1C/C(=N/O)c1ccccc1 | 24.8% (inactive)

Row | SMILES | growth
21 | CC(=O)Cc1cccnc1 | 82.4% (inactive)
22 | COc1cc(Nc2cc(O)c3c(=O)cc(-c4ccccc4)oc3c2)cc(OC)c1 | -35.7% (active)
23 | CC(O)C(N)=O (stereo not given) | 117% (inactive)
24 | c1ccc2c(Nc3cccc4ccccc34)cccc2c1 | 18.9% (inactive)
25 | CCCCN1CCCCn2c1nc1c2c(=O)n(C)c(=O)n1C | 108% (inactive)
26 | C1Cc2onc(-c3noc4c3CCC4)c2C1 | 103% (inactive)
27 | COc1cc(-c2cc(C(=O)Nc3nc4ccccc4s3)nc3cc(-c4ccccc4)nn23)cc(OC)c1OC | 48.3% (inactive)
28 | Oc1c(CN2CCOCC2)cc(COCc2ccccc2)c2cccnc12 | 0.702% (active)
29 | O=[N+]([O-])c1ccc(Sc2cccc[n+]2[O-])c2nonc12 | -49.1% (active)
30 | CC1=CCC(OC(=O)C(C)(C)CCC(O)(C(=O)OC2(C(C)C)CCC3(C)OC3C2)C(C)C)(C(C)C)CC1 (stereo not given) | -43.1% (active)
31 | O=C(Nc1cccc(-n2cc(-c3ccncc3)c(-c3ccc(O)c(Cl)c3)n2)c1)c1ccc(N2CCOCC2)c(C(F)(F)F)c1 | -10.6% (active)
32 | CCN(CC)CCCOc1cccc2c1C(=O)c1cccc(OCCCN(CC)CC)c1C2=O | 30.3% (inactive)
33 | COc1ccc(-c2cc(-c3cc(OC)c(OC)c(OC)c3)c(C#N)c(N3CCOCC3)n2)cc1O | -31.8% (active)
34 | COc1ccc(C(=O)c2cc(OC)c(OC)c(OC)c2)cc1/C=C/C(=O)c1ccc2c(c1)OCO2 | 27.5% (inactive)
35 | O=C(O)C#Cc1ccc(Cl)cc1 | 94.1% (inactive)
36 | CCC(=O)NC(O)C(Cl)(Cl)C(C)Cl (stereo not given) | 119% (inactive)
37 | COc1ccc(N(C)c2nc(Cl)nc3cnn(C)c23)cc1 | -4.95% (active)
38 | COc1cccc(-c2nn(-c3ccccc3)cc2-c2ccnc(NCCNS(=O)(=O)c3ccc(Cl)cc3)c2)c1 | 7.06% (active)
39 | CCCC(=O)NNc1[nH]c(-c2ccc(OC)cc2)cc1C(=O)OCC | -27.7% (active)
40 | CN(C)CCN1C(=O)c2cccc3c(/C=C/CN4C(=O)c5cccc6cccc(c56)C4=O)ccc(c23)C1=O | 12.9% (inactive)
